SKN-1 block – suppressors of acrylamide-induced Pgst-4::GFP reporter in worms, primary screen, SKN-1 inhibitor project, whole organism, uHTS, GFP/RFP fluorescence ratio, strain VP596; inhibition, % at 21.8 µM; 0.49% of 360,000 active; C. elegans VP596 Pgst-4::GFP/RFP ratio, 24 h; AID 624304, 2012;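 active = interference check ratio from 0.5 to 1.5 plus GFP to RFP signal ratio inhibition reaching or exceeding a fixed threshold, cut at about 30% in these data, passing the limit was not always enough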
NadD block – inhibitors of S. aureus NadD, primary screen, biochemical, colorimetric, uHTS; purified NadD enzyme, colorimetric absorbance read-out; Nicotinate-nucleotide adenylyltransferase NadD (Staphylococcus aureus N315); inhibition, % at 20 µM; 0.78% of 360,000 active; AID 602399, 2012; in the data active = inhibition above about 26%
esBAF inh – Bmi1 luciferase reporter increase in mESCs, primary screen, esBAF inhibitor project, mouse ES cells, Bmi1 luciferase knock-in, single point; AID 602393, 2012; 24 h; 100% = twice the neutral-well signal; 2% of 350,000 active; reporter increase, % at 12.5 µM; in the data active = activation above about 40%; inconclusive = no clear call, values can overlap the other calls;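 also: 0% = median of the plate's neutral control wells and 100% = double that signal; a rise in the Bmi1 reporter signal indicates esBAF inhibition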
SMARCA2 activ – SMARCA2 (BRM) function activators, primary screen, cell-based, luminescence, high throughput; MG213 cells, MMTV-luciferase reporter, dexamethasone, overnight; AID 652017, 2013; activation, % at 9.1 µM; 1% of 370,000 active; in the data active = activation above about 7.8%;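 also: 0% = vehicle wells and 100% = reference activator wells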
Vif imaging – HIV Vif self-association inhibitors, primary screen, imaging, HEK293T, single point; HEK293T cells, Vif self-association by quenched fluorescence, 24 h; inhibition, % at 7.49 µM; 0.35% of 340,000 active; AID 602346, 2012; in the data active = inhibition above about 50%, passing the limit was not always enough; inconclusive = no clear call, values can overlap the other calls; inactive = below about 31%
GRIN3A LBD mod – binders of NR3A ligand-binding domain, primary screen, biophysical, differential scanning fluorimetry, uHTS. Glutamate receptor ionotropic, NMDA 3A (GRIN3A) ligand-binding domain. NR3A LBD differential scanning fluorimetry, Tm shift; 0% = protein alone, 100% = glycine-bound protein. Tm shift relative to glycine control, % at 25 µM. 2.5% of 340,000 active;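 active = melting temperature shift of at least 10% of the positive control shift, at one fixed dose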
SMARCA2 act conf – SMARCA2 (BRM) function activators, confirmation, cell-based, luminescence, triplicate; MG213 cells, MMTV-luciferase with dexamethasone, overnight; MG213 cells expressing E1A, Rb sequestered; DMSO wells 0%, reference activator 100%; 30% of 3,500 active; shares compounds with SMARCA2 activ; activation, % at 9.1 µM;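 active = activation above its plate's cutoff, the mean activation of tested wells plus 3 SD, cut at about 7.9% in these data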
GAL4-VP16 Luc – GAL4-VP16 luciferase reporter activation, counter-screen for SMARCA2 (BRM) activator project, cell-based, pG5luc, luminescence, high throughput; shares compounds with SMARCA2 activ; HEK293 GAL4-VP16 pG5luc reporter; scaled: DMSO wells 0%, SAHA wells 100%; activation, % at 9.1 µM; 41% of 3,500 active; AID 686939, 2013;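 active = activation above the solvent-only control well mean plus 3 SD, averaged across control plates, cut at about 5.2% in these data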
The depositor's hits bear a star; u = inconclusive; x = not tested or not shown; ! = not confirmed by another sample. The list is not random: actives were taken first. Their share in the collection is about 5.2%.

SMILES	SKN-1 block	NadD block	esBAF inh	SMARCA2 activ	Vif imaging	GRIN3A LBD mod	SMARCA2 act conf	GAL4-VP16 Luc
CCCC(=O)Nc1ccc2c(c1)C(=O)N(C)C[C@H](OC)[C@H](C)CN(CC1CCOCC1)[C@H](C)CO2	x	x	1	x	x	x	x	x
C[C@H](CO)N1C[C@H](C)[C@@H](CN(C)S(=O)(=O)c2cn(C)cn2)Oc2ncc(C3=CCCC3)cc2C1=O	x	x	-5	x	x	x	x	x
NC(=S)N/N=C/c1coc2c(ccc3ccccc32)c1=O	0	16	17	13*	8	10	2	3
Cc1ccccc1NC(=O)c1sc(NC(=O)C2CC2)nc1C	13	-3	10	8.4*	5	4	1	0
Fc1ccc(/C=N/NC(=S)Nc2ccc(Cl)cc2Cl)cc1	9	0	x	-2	18	-1	x	x
O=C(CN(Cc1ccco1)C(=O)Cn1nnc(-c2ccc(F)cc2)n1)NC1CCCC1	19	6	0	-6	x	1	x	x
Cc1oc(C(C)(C)C)cc1C(=O)NCc1ccc2c(c1)OCO2	12	2	-3	8.8*	-6	1	3	0
COc1ccc(OC)cc1	1	1	0	-3	5	-3	x	x
COCCCNC(=O)/C=C/c1ccc(Cl)cc1	21	2	21	12*	1	-1	3	1
Cc1ccc(Cn2ccnc2C(=O)Nc2ccccc2)cc1	1	-3	24	9.3*	19	-1	6	3
Cc1ccc(C(=O)OCc2cc(=O)n3c(C)csc3n2)s1	-10	-6	-1	8.8*	0	-2	8	1
C[C@@H]1CN([C@H](C)CO)C(=O)c2cccc(NS(=O)(=O)c3ccc(Cl)cc3)c2O[C@@H]1CN(C)Cc1ccc(-c2ccccc2)cc1	x	x	-3	x	x	x	x	x
CO[C@@H]1CN(C)C(=O)c2cc(NS(=O)(=O)c3cn(C)cn3)ccc2OC[C@@H](C)N(CC2CC2)C[C@@H]1C	x	x	-3	x	x	x	x	x
Cn1nc(NC(=O)C(F)(F)F)c2ncc(-c3ccc(Cl)cc3)nc21	1	0	u	6	-11	3	x	x
CCN(CC)CCn1c(=S)[nH]c2cc3c(cc2c1=O)OCO3	7	7	-4	8.7*	1	-1	3	0
O=C(CNC(=O)c1ccccc1C(=O)O)c1ccccc1	7	-5	16	8.0*	-1	-2	4	3
CCN(CC)CCN1C(=O)c2cccc3cc(N)cc(c23)C1=O	-23	4	-15	11*	25	-1	26*	2
COc1ccc(-c2ccc3c(n2)CCCN3Cc2ccccc2C(F)(F)F)cc1	x	x	x	8.2*	x	x	3	5.8*
O=C(c1ccco1)N1CCN(C(=O)c2ccco2)CC1	-5	-9	x	-3	0	x	x	x
Fc1ccc(-n2nnc(-c3ccccc3)n2)cc1	12	4	1	0	3	-4	x	x
Brc1ccc(Cn2c(-c3ccc(Br)o3)nc3ccccc32)o1	11	4	x	12*	4	-13	8.1*	2
COC(=O)[C@H]1[C@H](CO)[C@H]2Cn3c(ccc(C4=CCCCC4)c3=O)[C@H]2N1C(=O)C1CCCC1	x	x	-3	x	x	x	x	x
Cn1cc(Br)c(C(=O)Nc2sc3c(c2C(N)=O)CCC3)n1	21	-4	x	8.7*	-1	-7	2	6.7*
Cc1ccc(-c2csc(NC(=O)CCNC(=O)c3ccc(Cl)cc3)n2)cc1	3	8	x	0	9	1	x	x
CC1=CC(C)=Nc2ccc(C)cc2N1	2	0	39	8.8*!	-3	0	7	11*
SMILES	SKN-1 block	NadD block	esBAF inh	SMARCA2 activ	Vif imaging	GRIN3A LBD mod	SMARCA2 act conf	GAL4-VP16 Luc
O=C1Nc2cc(C(=O)NCCCN3CCCC3)ccc2S/C1=C/c1ccccc1F	-15	4	3	1	-7	-5	x	x
CCCCC(=O)N1C/C=C\C(c2ccc(OC)cc2)N(Cc2ccc(F)cc2)C(=O)[C@H]1Cc1ccccc1 (some centres undefined)	-6	3	0	x	-6	-2	x	x
O=C(NCCO)c1cc2ccccc2cc1O	-12	0	0	-2	x	-1	x	x
C[C@H]1CN([C@@H](C)CO)C(=O)c2cc(C#CCN(C)C)cnc2O[C@@H]1CN(C)C(=O)CN1CCOCC1	x	x	-1	x	x	x	x	x
CC(C)COc1ccc(-c2nnn(CC(=O)N3CCCC3)n2)cc1	-9	-6	u	9.9*	-5	-2	6	8.2*
O=C(Oc1ccccc1Cl)c1ccc(-n2cncn2)nc1	8	7	-2	8.2*	-11	-1	-4	0
Cc1nc(NC(=O)c2ccccc2)sc1C	16	-5	6	8.2*	-4	0	7	7.8*
CNC(=O)C[C@H]1CC[C@H]2[C@@H](COc3ccc(NC(=O)c4cc(C)on4)cc3C(=O)N2C)O1	x	x	-1	x	x	x	x	x
C[C@H]1CN([C@@H](C)CO)C(=O)c2cc(-c3cncnc3)cnc2O[C@@H]1CN(C)C(=O)Cc1cccnc1	x	x	2	x	x	x	x	x
CC1(O)C(c2ccccc2)=Nc2ccccc21 (centres undefined)	4	4	34	9.5*	1	x	12*	13*
Cn1c(=O)n(CCOc2ccc([N+](=O)[O-])cc2)c2ccccc21	-4	-8	x	1	-1	2	x	x
NC(=O)c1ccc(-c2ncc(-c3ccccc3)o2)cc1	19	-11	-3	18*	-10	-11	17*	11*
O=[N+]([O-])c1ccc(N=NN(CCO)CCO)cc1	-6	-4	x	-3	-5	2	x	x
CNC[C@@H]1Oc2cc(-c3ccncc3)ccc2S(=O)(=O)N([C@H](C)CO)C[C@H]1C	x	x	-3	x	x	x	x	x
O=C(NCCc1ccncc1)Nc1ccc(Cl)cc1	-13	1	3	-3	-1	-4	x	x

High-throughput results deposited in PubChem by several laboratories.
